Our source for the Potency values is PubChem BioAssay (NCATS).

Each structure is given as a SMILES string. Inconclusive results are not listed. Entries that show only a call come without a potency. Calls of active or inactive are those of the source. The call rests on the fitted dose curve; in most records, active means well fitted inhibition curve with a large enough effect; inconclusive means small, poorly fitted or top-dose-only effect; inactive means no such curve, though single readings can be large or run the other way.
Potency means the concentration at half of the fitted maximal effect.

A short description of this test: Primary fluorescence-based thiol-reactive (MSTI) qHTS assay for identification of artifact compounds. (AID 1845221). Further: nearly all actives have a fitted effect of over 65% in size. The note with it: MSTI thiol-reactivity probe, 1 h; series mostly up to 53.8 µM. An excerpt:
PI: Alexander Tropsha Ph.D.
UNC Eshelman School of Pharmacy
University of North Carolina, Chapel Hill, North Carolina
Hits from high-throughput screening (HTS) of chemical libraries are often false positives due to their interference with the assay detection technology. In response to this problem, we generated the largest publicly available library of chemical liabilities and developed a free webtool to predict HTS artifacts, both of which are described herein. More specifically, we generated, curated, and integrated HTS datasets for thiol reactivity, redox activity, and luciferase (firefly and nano) activity. Using these curated datasets, we developed and validated several Quantitative Structure-Interference Relationship (QSIR) models to predict nuisance behavior. […] These models were employed for virtual profiling of the National Center for Advancing Translational Science's (NCATS) in-house library, and 256 compounds for each assay were selected for the experimental validation of nuisance behavior. The BA for these external predictions ranged from 58 to 78% for compounds within the applicability domains of the models. […] The models developed in this study, along with aggregation models previously developed by our group (SCAM Detective) were implemented in "Liability Predictor," an online tool which may be used as part of chemical library design or for triaging HTS hits. Both the models and the curated datasets are publicly available at https://liability.mml.unc.edu/.
SEQUENCE No. (e.g., 1, 2, 3, etc.); […] (e.g., Cells, Incubation, Reagent, etc.); VALUE; DESCRIPTION.
1; Reagent; 4 uL; […].
2; Compounds and control; 16 nL; Kalypsis pin tool (Wako USA) equipped with a 1536-well pin head.
4; Detection; Fluorescence, ViewLux microplate reader, 525 nm excitation, 598 nm emission.
NOTES (numbers refer to Sequence numbers above)
1. Assays determining (E)-2-(4-mercaptostyryl)-1,3,3-trimethyl-3H-indol-1-ium (MSTI) reactivity were performed as previously described in the literature with modifications for the quick identification of compounds reacting with thiol. In brief, 4 uL of MSTI or positive control Acetyl-MSTI (final concentrations of 4 uM and 4 uM, respectively) in assay buffer (2% DMSO in 1X PBS pH 7.4) was dispensed into all wells of a 1536-well assay plate (solid-bottom black plate; Greiner Bio One, Monroe, NC).
2. A Wako Pin-tool (Wako Automation, Richmond, VA) was used to transfer 16 nL of compounds (consisting of 7-plates in qHTS format, final concentration range 18.3 nM to 114 uM) or control MLS001163887 (final concentration range 1.22 nM to 40 uM).
3. Plates were centrifuged (121xg, 15 seconds) and incubated for 1 hour at room temperature protected from light.
4. Samples were read for fluorescence (Ex/Em = 525(20)/598(25) nm) on a ViewLux CCD imager (PerkinElmer). Data were normalized to Acetyl-MSTI (0% activity) and MSTI (100% activity) and the resulting percent inhibition data were fitted to a 4-parameter Hill equation using NCATS in-house software.
For orientation: qHTS replaces the single test concentration by a dilution series.
On to `COc1ccc2c(Oc3ccc(NC(=O)c4c(C)n(CC(C)(C)O)n(-c5ccccc5)c4=O)cc3F)ccnc2c1`, for which the Potency result was “inactive”.
Next, `C=C1C(=O)[C@@]23C(CC[C@@H]1[C@H]2O)[C@@]12CO[C@]3(O)[C@@H](O)[C@@H]1C(C)(C)CC[C@@H]2O` (stereo not given in full): “inactive”; `COC(=O)[C@@H]1[C@H]2C[C@H]3c4[nH]c5ccccc5c4CCN3C[C@@H]2CC[C@@H]1O`: “inactive”.
To `NC(=O)c1cccc2[nH]c(-c3ccc([C@H]4CCCN4)cc3F)nc12` belongs “inactive”; to `COc1cc2c(cc1OC)CN(CCc1ccc(NC(=O)c3cc(OC)c(OC)cc3NC(=O)c3cnc4ccccc4c3)cc1)CC2`, “inactive”; to `CC(=O)CCCCn1c(=O)c2c(ncn2C)n(C)c1=O`, “inactive”.
Next, `Cc1ccn(-c2ccc(-c3ncco3)cc2)c(=O)c1-c1ccc2nc(N)ncc2c1`: “inactive”.
Consider `CN[C@@H](C)C(=O)N[C@H]1CN(C(=O)CC(C)C)CC[C@H]2CC[C@@H](C(=O)NC(c3ccccc3)c3ccccc3)N2C1=O`, for which the Potency entry was “inactive”.
As for `COCCOC(=O)C1=C(C)NC2=C(C(=O)CC(c3ccccc3OC)C2)C1c1cccc(O)c1` (stereo not given), the Potency result was “inactive”.
Next, `COCCOc1nc(-c2ccc(Cl)c(Cl)c2)n(-c2ccc(NC(=O)CCl)cc2)n1`: “inactive”; `Cc1ccccc1C(C(=O)NC1CCCCC1)N(C(=O)Cn1ccnc1C)c1cccc(F)c1` (stereo not given): “inactive”; `CC(=O)O[C@]1(C(C)=O)CC[C@H]2[C@@H]3C=C(Cl)C4=CC(=O)[C@@H]5C[C@@H]5[C@]4(C)[C@H]3CC[C@@]21C`: “inactive”.
Next, `COc1ccc(C2Sc3ccccc3N(CCN(C)C)C(=O)C2OC(C)=O)cc1` (stereo not given): “inactive”; `O=C(O)CCc1nc(-c2ccccc2)c(-c2ccccc2)o1`: “inactive”; `NC(=O)c1ccc2nc(-c3ccc(Oc4ccc(Cl)cc4)cc3)[nH]c2c1`: “inactive”.
Next, `COc1ccc2c(Oc3ccc(NC(=O)c4c(C)n(CC(C)(C)O)n(-c5ccccc5)c4=O)nc3)ccnc2c1`: “inactive”; `CC(=O)Nc1ccc([C@H](C)C(=O)Nc2ncc(C(C)C)s2)cc1`: “inactive”; `O=c1cc(CN2CCOCC2)occ1OCCCCCSc1ccnc2cc(C(F)(F)F)ccc12`: “inactive”.
Consider `CN(C)Cc1ccc(-c2nc3cccc4c3n2CCNC4=O)cc1`, for which the Potency entry is “inactive”.
To `CCCNC(=O)NS(=O)(=O)c1ccc(Cl)cc1` belongs “inactive”; to `CC(=O)N(C)C1(c2ccccc2)CCN(CCC[C@]2(c3ccc(Cl)c(Cl)c3)CCCN(C(=O)c3ccccc3)C2)CC1`, “inactive”.
Next, `CC(C)C(=O)Oc1ccc(CO)cc1[C@H](CCN(C(C)C)C(C)C)c1ccccc1`: “inactive”; `O=C(CCN1CCN(C(=O)OCc2cc(Cl)cc(Cl)c2)CC1)c1ccc2[nH]c(=O)oc2c1`: “inactive”; `CC(C)C(=O)Nc1ncc(-c2cc(C(F)F)nn2-c2c(Cl)cccc2Cl)s1`: “inactive”.
To `O=C(O)c1cc(-c2ccccc2)nc2ccccc12` belongs “inactive”; to `Cn1c(N2CCCCS2(=O)=O)nc(C(=O)NCc2ccc(F)cc2)c(O)c1=O`, 1340 nM (active); to `CC(C)(C)c1cc(C(=O)O)c(NC(=O)Nc2ccc3[nH]ncc3c2)s1`, 1060 nM (active).
In the case of `Cc1nc(N)sc1-c1ccnc(Nc2ccc(N3CCOCC3)cc2)n1`, the Potency is 1500 nM (active).
Next, `CC(C)(C)OC(=O)N[C@H]1CCCCCC=C[C@@H]2C[C@@]2(C(=O)NS(=O)(=O)C2CC2)NC(=O)[C@@H]2C[C@@H](OC(=O)N3Cc4cccc(F)c4C3)CN2C1=O`: “inactive”; `COc1ccc2cc(-c3nc(-c4ccc(S(C)=O)cc4)[nH]c3-c3ccncc3)ccc2c1` (stereo not given): “inactive”; `CN(C[C@@H]1COCCO1)S(=O)(=O)Nc1ccc2ccc3ncc(-c4cnn(C)c4)cc3c(=O)c2c1`: “inactive”.
In the case of `O=C(NC1CCOCC1)c1ccc(-c2cc(-c3cn[nH]c3-c3ccccn3)ccn2)cc1`, the Potency entry was “inactive”.
To `COc1ccccc1N1CCN(CCCNc2cc(=O)n(C)c(=O)n2C)CC1` belongs “inactive”.
Next, `CCN1CCC[C@H]1CNC(=O)c1cc(S(N)(=O)=O)ccc1OC`: “inactive”.
Next, `CC1CCC(C(=O)N(c2cc(C#CC(C)(C)C)sc2C(=O)O)C2CCC(O)CC2)CC1` (stereo not given): “inactive”; `O=c1[nH]cnc2c1ncn2[C@H]1CC[C@@H](CO)O1`: “inactive”.
With `CS(=O)(=O)N(Cc1ccco1)CC(O)Cn1c2ccccc2c2ccccc21` (stereo not given), the Potency result was “inactive”.
Turning to `COc1cc2nc(-c3ccc(N4CCN(C)CC4)cc3)nc(NCCN3CCOCC3)c2cc1OC`, the Potency entry was “inactive”.
Consider `CNC(=O)c1ccc2cc(C3(O)CCn4cncc43)ccc2c1` (stereo not given), for which the Potency entry was “inactive”.
Next, `COc1cc2ncnc(-n3nc(-c4ccccn4)nc3N)c2cc1OC`: “inactive”.
